The values that follow come from PubChem BioAssay (EPA / NIEHS).

What all share (conditions): mRNA level, 48 h; actives raise or lower the signal
Read-out in one experiment: Caspase-3 (Homo sapiens) (UniProt P42574)
Nature of the experiment: LTEA_HepaRG_CASP3: Life Technologies and Expression Analysis (LTEA) Assay for cysteine-aspartic acid protease (CASP3) using HepaRG (AID 2283477). Put shortly: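 HepaRG, 48 h exposure, 8 conc. (top 100 uM, half-log steps, duplicate), 0.5% DMSO vehicle; qRT-PCR of CASP3 transcript, housekeeping-normalised (ACTB/GAPDH/POLR2A); bidirectional curve fit vs DMSO baseline.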

Read-out in experiment [1]: Cytochrome P450 (CYP1A2), CYP1A2 (gene 1544)
Nature of the experiment: LTEA_HepaRG_CYP1A2: Life Technologies and Expression Analysis (LTEA) Assay for Cytochrome P450 (CYP1A2) using HepaRG (AID 2283479). The gist of the method:
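HepaRG, 48 h exposure, top 100 uM, half-log 8-pt, 0.5% DMSO vehicle, duplicates. Readout: TaqMan qRT-PCR of CYP1A2 mRNA, housekeeping-normalized (ACTB/GAPDH/POLR2A). Gain/loss fit relative to DMSO baseline.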

Read-out in experiment [2]: cysteine-aspartic acid protease (CASP8), CASP8 (gene 841)
As to the kind of experiment: LTEA_HepaRG_CASP8: Life Technologies and Expression Analysis (LTEA) Assay for cysteine-aspartic acid protease (CASP8) using HepaRG (AID 2283480). Put shortly: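 Differentiated human HepaRG cells, plated 48 h then switched to serum-free induction medium, were exposed in duplicate for 48 h to 8 half-log concentrations up to 100 uM in 0.5% DMSO. CASP8 mRNA was quantified by qRT-PCR, normalized to ACTB/GAPDH/POLR2A.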

Read-out in experiment [3]: Cytochrome P450 (CYP2B6), CYP2B6 (gene 1555)
Nature of the experiment: LTEA_HepaRG_CYP2B6: Life Technologies and Expression Analysis (LTEA) Assay for Cytochrome P450 (CYP2B6) using HepaRG (AID 2283481). Put shortly:
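Read-out is CYP2B6 mRNA by TaqMan qRT-PCR, normalized to three housekeeping genes and fitted bidirectionally against 0.5% DMSO baseline. Human HepaRG cells received test chemicals for 48 h, top concentration 100 uM, half-log dilutions.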

Read-out in experiment [4]: Cytochrome P450 2C19 (Homo sapiens) (UniProt P33261)
As to the kind of experiment: LTEA_HepaRG_CYP2C19: Life Technologies and Expression Analysis (LTEA) Assay for CYP2C19 using HepaRG (AID 2283482). The gist of the method: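 HepaRG, 48 h chemical exposure, 8-pt half-log series from 100 uM in 0.5% DMSO, duplicates. Readout: CYP2C19 mRNA by TaqMan qRT-PCR, housekeeping-normalized. Bidirectional fit vs DMSO baseline; phenobarbital 1mM as induction control.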

Read-out in a further experiment: CYP2C8 (gene 1558)
As to the kind of experiment: LTEA_HepaRG_CYP2C8: Life Technologies and Expression Analysis (LTEA) Assay for CYP2C8 using HepaRG (AID 2283483). Put shortly: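 Differentiated human HepaRG cells were exposed for 48 h in serum-free induction medium to eight half-log concentrations up to 100 uM in 0.5% DMSO, in duplicate. CYP2C8 mRNA was measured by TaqMan qRT-PCR, normalized to ACTB, GAPDH and POLR2A, and fitted bidirectionally against DMSO.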

Read-out in another experiment: CYP2C9 (gene 1559)
As to the kind of experiment: LTEA_HepaRG_CYP2C9: Life Technologies and Expression Analysis (LTEA) Assay for CYP2C9 using HepaRG (AID 2283484). Put shortly: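 Differentiated human HepaRG cells were exposed 48 h in serum-free induction medium to eight half-log concentrations up to 100 uM in 0.5% DMSO. CYP2C9 mRNA was measured by qRT-PCR, normalized to ACTB, GAPDH and POLR2A, and fitted bidirectionally against DMSO.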

Read-out in the next experiment: CYP2E1 (gene 1571)
Nature of the experiment: LTEA_HepaRG_CYP2E1: Life Technologies and Expression Analysis (LTEA) Assay for CYP2E1 using HepaRG (AID 2283485). Put shortly: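 HepaRG cells in serum-free induction medium exposed 48 h to test chemicals, 8 half-log concentrations up to 100 uM in 0.5% DMSO, duplicate. CYP2E1 mRNA by qRT-PCR, normalized to ACTB, GAPDH, POLR2A; bidirectional fit versus DMSO.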

Read-out in another experiment: CYP4A11 (gene 1579)
As to the kind of experiment: LTEA_HepaRG_CYP4A11: Life Technologies and Expression Analysis (LTEA) Assay for CYP4A11 using HepaRG (AID 2283486). Put shortly:
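CYP4A11 transcript levels were quantified by TaqMan qRT-PCR after HepaRG human liver cells were treated for 48 hours with test chemicals (top 100 uM, half-log dilutions, 0.5% DMSO). Gain or loss of signal was fitted relative to DMSO.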

Read-out in experiment [5]: Cytochrome P450 3A4 (Homo sapiens) (UniProt P08684)
Nature of the experiment: LTEA_HepaRG_CYP3A4: Life Technologies and Expression Analysis (LTEA) Assay for CYP3A4 using HepaRG (AID 2283487). Put shortly: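 CYP3A4 transcript measured by TaqMan qRT-PCR and normalized to three housekeeping genes after 48 h chemical exposure of human HepaRG cells. Top concentration 100 uM, half-log steps, 0.5% DMSO vehicle; gain or loss fitted against DMSO baseline.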

Read-out in experiment [6]: DNA damage-inducible transcript 3 (DDIT3), DDIT3 (gene 1649)
As to the kind of experiment: LTEA_HepaRG_DDIT3: Life Technologies and Expression Analysis (LTEA) Assay for DNA damage-inducible transcript 3 (DDIT3) using HepaRG (AID 2283488). Put shortly: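 Differentiated human HepaRG cells in serum-free induction medium were exposed in duplicate for 48 h to 8 concentrations (top 100 uM, half-log steps, 0.5% DMSO). DDIT3 mRNA measured by TaqMan qRT-PCR, normalized to ACTB/GAPDH/POLR2A; bidirectional fit versus DMSO.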

Read-out in experiment [7]: Pro-epidermal growth factor (Homo sapiens) (UniProt P01133)
Nature of the experiment: LTEA_HepaRG_EGF: Life Technologies and Expression Analysis (LTEA) Assay for Epidermal growth factor (EGF) using HepaRG (AID 2283489). Put shortly: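 qRT-PCR readout of EGF transcript after 48 h chemical exposure of HepaRG cells; eight concentrations from 100 uM down in half-log steps, duplicate wells, 0.5% DMSO vehicle. Bidirectional curve fitting against DMSO baseline.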

Read-out in experiment [8]: Early growth response protein 1 (EGR1) transcription factor, EGR1 (gene 1958)
As to the kind of experiment: LTEA_HepaRG_EGR1: Life Technologies and Expression Analysis (LTEA) Assay for Early growth response protein 1 (EGR1) transcription factor using HepaRG (AID 2283490). The gist of the method:
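Differentiated human HepaRG cells in serum-free induction medium were exposed in duplicate for 48 h to eight concentrations (top 100 uM, half-log steps) in 0.5% DMSO. EGR1 mRNA was quantified by qRT-PCR, normalized to ACTB, GAPDH and POLR2A, and fitted bidirectionally versus DMSO.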

Read-out in experiment [9]: Cytochrome P450 3A7 (Homo sapiens) (UniProt P24462)
Nature of the experiment: LTEA_HepaRG_CYP3A7: Life Technologies and Expression Analysis (LTEA) Assay for CYP3A7 using HepaRG (AID 2283492). Put shortly:
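CYP3A7 transcript levels were read by TaqMan qRT-PCR on Fluidigm arrays after 48 h chemical exposure of human HepaRG cells, with housekeeping-gene normalisation. Eight half-log concentrations up to 100 uM in 0.5% DMSO were tested in duplicate.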

Read-out in another experiment: CYP3A5 (gene 1577)
Nature of the experiment: LTEA_HepaRG_CYP3A5: Life Technologies and Expression Analysis (LTEA) Assay for CYP3A5 using HepaRG (AID 2283493). Put shortly:
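Differentiated HepaRG cells in serum-free induction medium were dosed 48 h with test chemicals (8-point half-log series, top 100 uM, 0.5% DMSO, duplicate). CYP3A5 mRNA measured by qRT-PCR, normalized to ACTB, GAPDH, POLR2A; bidirectional fit versus DMSO.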

Read-out in experiment [10]: Fatty Acid-Binding Protein 1 (FABP1), FABP1 (gene 2168)
Nature of the experiment: LTEA_HepaRG_FABP1: Life Technologies and Expression Analysis (LTEA) Assay for Fatty Acid-Binding Protein 1 (FABP1) using HepaRG (AID 2283494). Put shortly: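 Differentiated human HepaRG cells were exposed in duplicate for 48 h in serum-free induction medium to 8-point half-log concentration series topping at 100 uM in 0.5% DMSO. FABP1 mRNA measured by TaqMan qRT-PCR, normalized to ACTB/GAPDH/POLR2A; bidirectional fit versus DMSO.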

Read-out in experiment [11]: Cytochrome P450 4A22 (Homo sapiens) (UniProt Q5TCH4)
As to the kind of experiment: LTEA_HepaRG_CYP4A22: Life Technologies and Expression Analysis (LTEA) Assay for Cytochrome P450 4A22 (CYP4A22) using HepaRG (AID 2283495). The gist of the method:
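HepaRG, 48 h post-plating -> serum-free induction medium; dosed 48 h, duplicate, 8 conc. (100 uM top, half-log), 0.5% DMSO. Readout: CYP4A22 mRNA by qRT-PCR, ACTB/GAPDH/POLR2A normalization; gain/loss fit relative to DMSO.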

Read-out in experiment [12]: Cytochrome P450 7A1 (Homo sapiens) (UniProt P22680)
Nature of the experiment: LTEA_HepaRG_CYP7A1: Life Technologies and Expression Analysis (LTEA) Assay for Cytochrome P450 7A1 (CYP7A1) using HepaRG (AID 2283496). The gist of the method: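 Gene expression endpoint in human HepaRG liver cells treated for 48 h with test chemicals (up to 100 uM, 0.5% DMSO). Values come from bidirectional concentration-response fitting versus DMSO.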

Read-out in experiment [13]: Ezrin (EZR), EZR (gene 7430)
Nature of the experiment: LTEA_HepaRG_EZR: Life Technologies and Expression Analysis (LTEA) Assay for Ezrin (EZR) using HepaRG (AID 2283491). Put shortly:
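HepaRG, 48 h chemical exposure, 8-pt half-log series from 100 uM, 0.5% DMSO vehicle, duplicates. Read-out: EZR mRNA by TaqMan qRT-PCR (Fluidigm array), housekeeping-normalized; bidirectional curve fit vs DMSO baseline.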

Calls of active or inactive are those of the source. How the source made its calls: active means hit-call score of the fitted dose curve at least 0.9, where 1 is the maximum; inactive means score below 0.9.

Chain of Caspase-3 (Homo sapiens) (P42574 whole entry, looked up): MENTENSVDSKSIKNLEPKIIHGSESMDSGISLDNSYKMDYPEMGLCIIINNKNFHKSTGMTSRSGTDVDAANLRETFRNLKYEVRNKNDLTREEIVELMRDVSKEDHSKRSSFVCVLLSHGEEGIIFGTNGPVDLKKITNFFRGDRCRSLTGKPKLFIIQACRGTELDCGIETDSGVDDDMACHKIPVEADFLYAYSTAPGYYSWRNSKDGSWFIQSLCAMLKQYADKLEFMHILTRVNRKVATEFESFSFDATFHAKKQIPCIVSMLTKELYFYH
Chain of Cytochrome P450 3A4 (Homo sapiens) (P08684 whole entry, looked up): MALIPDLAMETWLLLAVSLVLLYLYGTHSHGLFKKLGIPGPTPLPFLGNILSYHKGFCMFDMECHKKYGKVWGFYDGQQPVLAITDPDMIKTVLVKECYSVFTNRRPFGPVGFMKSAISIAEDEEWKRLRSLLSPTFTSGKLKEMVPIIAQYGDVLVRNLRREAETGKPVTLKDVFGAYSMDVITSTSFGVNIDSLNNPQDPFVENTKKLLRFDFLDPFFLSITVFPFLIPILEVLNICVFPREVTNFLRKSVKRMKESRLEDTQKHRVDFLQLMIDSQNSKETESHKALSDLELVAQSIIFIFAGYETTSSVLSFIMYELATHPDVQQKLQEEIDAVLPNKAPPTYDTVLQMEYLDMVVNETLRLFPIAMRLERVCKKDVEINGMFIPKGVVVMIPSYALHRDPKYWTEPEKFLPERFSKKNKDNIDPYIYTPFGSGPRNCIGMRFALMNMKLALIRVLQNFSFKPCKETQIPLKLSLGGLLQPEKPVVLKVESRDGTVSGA
Chain of Cytochrome P450 2C19 (Homo sapiens) (P33261 whole entry, looked up): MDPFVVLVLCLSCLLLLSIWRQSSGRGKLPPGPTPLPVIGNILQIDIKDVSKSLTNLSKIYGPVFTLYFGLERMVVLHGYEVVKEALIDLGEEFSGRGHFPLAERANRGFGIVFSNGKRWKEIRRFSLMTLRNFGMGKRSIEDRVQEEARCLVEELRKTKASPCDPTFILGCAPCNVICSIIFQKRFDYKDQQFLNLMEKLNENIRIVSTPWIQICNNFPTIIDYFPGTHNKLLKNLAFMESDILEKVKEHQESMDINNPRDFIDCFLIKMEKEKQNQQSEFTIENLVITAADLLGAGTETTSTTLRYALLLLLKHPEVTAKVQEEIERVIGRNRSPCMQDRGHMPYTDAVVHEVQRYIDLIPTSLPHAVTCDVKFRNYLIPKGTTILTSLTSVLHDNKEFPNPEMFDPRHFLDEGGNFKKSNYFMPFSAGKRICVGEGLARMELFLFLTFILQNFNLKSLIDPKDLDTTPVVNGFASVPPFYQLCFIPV
Chain of Cytochrome P450 3A7 (Homo sapiens) (P24462 whole entry, looked up): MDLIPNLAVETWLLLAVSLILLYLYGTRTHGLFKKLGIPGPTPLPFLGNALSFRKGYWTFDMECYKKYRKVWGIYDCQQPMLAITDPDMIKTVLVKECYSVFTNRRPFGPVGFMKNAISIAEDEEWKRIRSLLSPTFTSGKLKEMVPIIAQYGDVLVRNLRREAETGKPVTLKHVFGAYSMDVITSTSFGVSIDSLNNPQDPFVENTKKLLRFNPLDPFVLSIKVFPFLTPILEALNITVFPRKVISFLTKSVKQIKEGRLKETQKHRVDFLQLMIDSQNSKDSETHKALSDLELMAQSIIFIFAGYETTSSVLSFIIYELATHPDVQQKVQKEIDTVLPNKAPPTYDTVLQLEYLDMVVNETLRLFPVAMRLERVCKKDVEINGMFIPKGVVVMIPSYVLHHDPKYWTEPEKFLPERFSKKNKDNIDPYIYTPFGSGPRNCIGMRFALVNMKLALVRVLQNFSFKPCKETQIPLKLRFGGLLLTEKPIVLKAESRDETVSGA

On to `COCCOC[C@H](CC1(C(=O)NC2CCC(C(=O)O)CC2)CCCC1)C(=O)Oc1ccc2c(c1)CCC2` (some centres not stated), for which the outcome (in the experiment with Caspase-3 (Homo sapiens); in experiment [1]; in experiment [2]; in experiment [3]; in experiment [4]; in the experiment with CYP2C8 (gene 1558)) was inactive. For the same compound, the compound was classed as inactive (with CYP2C9 (gene 1559); with CYP2E1 (gene 1571); with CYP4A11 (gene 1579); in experiment [5]; in experiment [6]; in experiment [7]). In addition, the compound was called inactive (in experiment [8]; in experiment [9]; with CYP3A5 (gene 1577); in experiment [10]; in [11]; in [12]).

As for `CCCCCCCCCCC`, the call (in experiment [1]; in [2]; in experiment [3]; in experiment [4]; with CYP2C8 (gene 1558); in the experiment with CYP2C9 (gene 1559)) was inactive. The call (with CYP2E1 (gene 1571); with CYP4A11 (gene 1579); in [5]; in experiment [6]; in experiment [7]; in experiment [8]) was inactive. Besides, the call (in experiment [13]; in experiment [9]; with CYP3A5 (gene 1577); in [10]; in experiment [11]; in experiment [12]) was inactive.

As to `Cc1oc(-c2ccccc2)nc1CCOc1cccc2c1ccn2CCC(=O)O`, the result (with Caspase-3 (Homo sapiens); in experiment [1]; in experiment [7]; with CYP3A5 (gene 1577)) was inactive. Also, the AC50 was 50 µM (active) in experiment [2]; 88.5 µM (active) in experiment [3]; 83.4 µM (active) in [4]; 80.5 µM (active) with CYP2C8 (gene 1558); 77.9 µM (active) with CYP2C9 (gene 1559); 62.6 µM (active) with CYP2E1 (gene 1571). Moreover, the AC50 is 85.9 µM (active) with CYP4A11 (gene 1579); 80.1 µM (active) in experiment [5]; 79.2 µM (active) in experiment [6]; 4.76 µM (active) in experiment [8]; 11.4 µM (active) in experiment [9]; 87.6 µM (active) in [10]. The AC50 in experiment [11] is 85.2 µM (active); in experiment [12] it was 82.3 µM (active).

As for `COc1ccc2c(c1)c(CC(=O)O)c(C)n2C(=O)c1ccc(Cl)cc1`, the outcome (with Caspase-3 (Homo sapiens); in experiment [1]; in experiment [2]; in experiment [3]; in experiment [4]; with CYP2C8 (gene 1558)) was inactive. Moreover, the call (in the experiment with CYP2C9 (gene 1559); with CYP4A11 (gene 1579); in [5]; in [6]; in [7]; in experiment [8]) was inactive. Also, the result (in [9]; with CYP3A5 (gene 1577); in experiment [10]; in experiment [11]; in experiment [12]) was inactive. Further, the AC50 in the experiment with CYP2E1 (gene 1571) was 21.3 µM (active).
